From PubChem
Most compounds without a hit are left out; they make up all but 4.2% or so of the library.
RecA splice inh – Mtb RecA intein splicing inhibition. cell-free RecA intein splicing, fluorescence. inhibition, % (concentration not given with the values). P9WHJ3. 290,000 compounds, 0.75% hits. AID 2221; in the data active = inhibition above about 30%;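 note: 0% = vehicle wells and 100% = reference inhibitor control wells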
GDH-TPI counter – counter-screen for M. tuberculosis FBA inhibitors: GDH-TPI coupled enzymes. 360,000 compounds, 1.2% hits. inhibition, % at 4.8 µM. GDH-TPI coupled enzyme counterscreen, NADH absorbance;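 note: 0% = DMSO wells and 100% = wells lacking the enzyme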
Mtb FBA inh – Mtb fructose-bisphosphate aldolase inhibition. purified M. tuberculosis FBA, fluorescence read-out. AID 588726. 360,000 compounds, 2.3% hits. P9WQA3. inhibition, % at 1 µM; in the data active = inhibition above about 27%;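 note: 0% = vehicle and 100% = reference inhibitor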
Target sequence (P9WQA3 whole entry, looked up): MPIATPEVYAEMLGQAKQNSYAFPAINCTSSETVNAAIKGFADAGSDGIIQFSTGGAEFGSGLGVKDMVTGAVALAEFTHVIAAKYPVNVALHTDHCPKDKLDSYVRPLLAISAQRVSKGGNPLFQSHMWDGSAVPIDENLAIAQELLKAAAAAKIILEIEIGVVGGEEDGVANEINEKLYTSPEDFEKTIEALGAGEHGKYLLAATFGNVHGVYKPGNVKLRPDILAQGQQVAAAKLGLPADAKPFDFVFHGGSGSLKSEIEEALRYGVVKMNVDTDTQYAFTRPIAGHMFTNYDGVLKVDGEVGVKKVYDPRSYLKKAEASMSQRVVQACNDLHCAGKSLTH
CCHF vOTU inh – CCHFV vOTU protease inhibition; inhibition, % at 11.5 µM; 370,000 compounds, 0.55% hits; Pep-AMC fluorescence; note: 0% = vehicle wells with enzyme and 100% = no enzyme wells
Starred values were filed as active, the others as inactive; i = inactive; / = not tested or not shown; + = active, no number. Cut-off read from the data, not from the text of the source, unless noted: active = inhibition above about 30%; inactive = the rest.

SMILES	RecA splice inh	GDH-TPI counter	Mtb FBA inh	CCHF vOTU inh
Cc1c(/C=N/NC(=O)c2cc(Br)ccc2O)c(=O)n(C)c(=O)n1C	-2.7	30.9*	-0.3	0.6
Clc1ccc(-c2nc3nc4ccccc4nc3n2Cc2ccco2)cc1	/	22.6	16.5	3.4
COC(=O)Nc1ccc2ccc3c(NC(=O)OC)ccc4ccc1c2c43	/	43.9*	+	-192.1
Cn1c(=O)c(=O)n(C)c2cc(S(=O)(=O)N3CCOCC3)ccc21	4.8	0.6	5.2	-4.1
CC(C)C1C(C#N)=C(N)Oc2n[nH]c(-c3cccs3)c21 (centres undefined)	14.7	-0.9	1.0	-11.1
CCCC(=O)Nc1ccc2c(c1)C(=O)N(C)[C@H]1CC[C@@H](CC(=O)OC)O[C@@H]1CO2	/	/	/	-7.4
CC1(c2ccccn2)Nc2ccccc2-c2nc3ccccc3n21 (centres undefined)	-13.5	23.0	111.8*	-237.5
O=S(=O)(c1ccc(Cl)cc1)c1snnc1-c1ccccc1	81.5*	11.2	-0.6	5.3
O=C(Nc1ccc2nc(-c3cccs3)[nH]c2c1)c1cccs1	0.0	53.6*	8.6	14.3
CC(CCc1ccccc1)NC(=O)C1CCC1 (centres undefined)	-1.4	8.8	-1.1	-1.8
O=C(c1nc2nc(-c3ccccc3)cc(C(F)(F)F)n2n1)N1CCOCC1	-4.3	13.4	19.3	-2.5
O=C(N/N=C/c1cc([N+](=O)[O-])cc([N+](=O)[O-])c1O)/C(=C\c1cccs1)NC(=O)c1ccccc1	5.9	37.1*	-6.0	10.8
CCOC(=O)C1C(=O)C=C(c2ccc(NS(C)(=O)=O)cc2)CC1c1ccco1 (centres undefined)	-7.8	32.7*	10.3	-8.4
CSc1nc(-c2ccco2)nn1C(=O)c1cccs1	31.8*	-1.5	1.5	7.0
CCN(CC)S(=O)(=O)c1ccc(N2CC(C(=O)Nc3cccc(C(=O)NC4CC4)c3)CC2=O)cc1 (centres undefined)	/	9.1	3.0	12.8
O=C1NC(c2ccccc2)=C(c2nc3ccccc3s2)C(c2ccccc2)N1 (centres undefined)	29.6	33.5*	-0.3	-13.1
COc1ccc(/C=C/c2cc(C(=O)O)c3ccccc3n2)cc1	0.8	32.5*	3.1	0.7
COc1ccc(C2CC(c3ccccc3Cl)=NN2c2ccc(S(N)(=O)=O)cc2)cc1 (centres undefined)	/	2.7	173.8*	-129.7
Nc1cccc(-c2nc3ccccc3[nH]2)c1	0.2	8.8	136.1*	-26.4
Cc1ccc(C2=CCN(C)C(=O)N2c2ccccc2)cc1	/	/	/	-0.1
CCOC(=O)C1C(=O)C=C(c2ccc(C)cc2)CC1c1ccco1 (centres undefined)	3.0	6.4	0.4	6.7
CC1CCCN(Cc2c(O)ccc3c4c(c(=O)oc23)CCCC4)C1 (centres undefined)	-57.0	28.4	/	-366.4
COc1ccccc1C(=O)NCC(=O)N1CC=C(c2ccccc2)CC1	/	-0.3	-3.7	5.6
C/C(=N\NC(=O)c1ccc(C(=O)N/N=C(\C)c2ccco2)o1)c1ccco1	-1.6	31.3*	0.4	1.3
Cc1cc(OCC(=O)NC(Cc2ccc(Cl)cc2)C(=O)O)c2c(C)cc(=O)oc2c1 (centres undefined)	-1.1	5.6	74.1*	-21.9
SMILES	RecA splice inh	GDH-TPI counter	Mtb FBA inh	CCHF vOTU inh
O=C(Nc1cccc(C(=O)O)c1)/C(=C\c1ccc2c(c1)OCO2)NC(=O)c1ccccc1Br	/	36.0*	-1.1	21.0
COc1ccccc1NC(=O)NNC(=O)CCN1CCOCC1	2.6	-9.1	1.4	-2.2
COc1ccccc1C1CC(c2ccco2)=NN1c1ccccc1 (centres undefined)	-1.2	12.5	148.2*	-15.6
COc1ccc(Cn2ccc3ccc(-c4ccc5ccn(C(=O)c6cccc(OC)c6)c5c4)cc32)cc1	/	/	/	-6.2
COc1ccccc1N1CCN(CC(=O)c2c(C)n(C)c3ccccc23)CC1	0.5	8.0	-4.4	-7.4
CC1(c2nc3ccccc3[nH]2)CCC2=Nc3ccccc3CN21 (centres undefined)	/	/	/	-2.5
COc1ccc(CNS(=O)(=O)c2csc(C(N)=O)c2)cc1OC	1.4	-2.4	1.1	2.8
Cn1c(C(=O)O)cc2c(=O)n3ccccc3nc21	-415.7	12.9	+	-335.1
Nc1ccc(-c2nc3cc([N+](=O)[O-])ccc3o2)cc1	1.2	41.6*	0.4	9.6
COCCn1c(-c2ccc(NC(C)=O)cc2)nc2c1c(=O)[nH]c(=O)n2CC(C)C	2.7	1.1	126.1*	1.8
COc1cc(/C=C2\SC(=O)N(c3ccc(O)cc3)C2=O)cc(OC)c1OC	-0.9	48.1*	-2.9	-7.2
O=C(CC1S/C(=N/N=C/C=C/c2ccccc2)NC1=O)Nc1ccc(C(=O)O)cc1 (centres undefined)	-1.8	57.2*	3.3	-4.0
CNc1cc(-c2ccc(OC)c(OC)c2)ncn1	/	12.8	23.9	-3.5
NNC(=O)C1CC(O)CN1S(=O)(=O)c1ccc2ccccc2c1 (centres undefined)	/	-6.6	-1.8	4.6
CCN(CC)c1ccc(/C=N/NC(=O)Cc2ccc(OC)c(OC)c2)cc1	1.7	45.6*	26.0	-16.4
O=C(CN1C(=O)S/C(=C/c2cccs2)C1=O)N1CCCC1	/	21.4	-1.4	19.9
CC(=O)C1=C(c2ccccc2)NC(=O)NC1c1ccccc1 (centres undefined)	/	6.8	0.6	-5.1
CC(C)C(NC(=O)c1c(F)cccc1F)C(=O)NCc1ccc(S(=O)(=O)N2CCOCC2)cc1 (centres undefined)	/	5.4	-3.7	4.6
CCC(=O)Nc1ccc(C(=O)N/N=C/c2ccc([N+](=O)[O-])cc2)cc1	8.2	50.6*	-1.8	3.0
Cc1cc(C)cc(Cn2ncc(Cl)c(Cl)c2=O)c1	55.9*	/	/	-4.1
CCC(Cc1ccccc1)OC(=O)c1ccccc1C(=O)O (centres undefined)	/	-7.7	-1.8	-8.5
O=[N+]([O-])c1ccc2nc(-c3ccc(Cl)cc3)n(OCc3ccccc3)c2c1	7.3	34.1*	-0.5	-5.1
O=C(N/N=C/c1ccc2c(c1)OCO2)c1ccc(Br)o1	-1.3	46.6*	-1.6	20.0
C=CC[C@H](CC(=O)N(CCO)Cc1ccccc1)C(=O)N[C@@H](C)COC(=O)[C@@H](CC=C)Cc1ccc(F)cc1	/	13.0	-0.6	18.4
O=C(CCS(=O)(=O)c1ccc(Br)cc1)NCc1ccc(F)cc1	-0.5	4.5	3.4	-5.8
SMILES	RecA splice inh	GDH-TPI counter	Mtb FBA inh	CCHF vOTU inh
CCOC(=O)c1ccc(Nc2c(OCC)c(=O)c2=O)cc1	0.1	35.2*	-2.6	0.7
O=C1NC2=C(CCc3ccccc32)C(c2ccccc2)N1 (centres undefined)	46.9*	2.2	7.8	-18.5
Cc1csc(NC(=O)c2cc(=O)[nH]c3ccc(S(=O)(=O)N4CCOCC4)cc23)n1	-115.0	5.7	45.9*	-18.8
O=[N+]([O-])c1ccc(SCCc2ccccn2)cc1	3.5	13.1	-1.6	-3.9
Cc1ccc(C(=O)c2ccccc2C(=O)OCC(=O)N2C(C)CCCC2C)cc1 (centres undefined)	/	-3.5	0.3	2.2
O=C(C[C@@H]1C/C=C\CCC(=O)OC[C@H](Cc2ccccc2)NC1=O)N[C@@H](CO)Cc1ccccc1	/	0.0	-0.9	-7.7
Brc1ccc([C@H]2C=C[C@H]3CCCN4CC[C@H]2[C@@H]3[C@]42CO2)cc1	/	/	/	1.5
